D1 antagonist – antagonists of human D1 dopamine receptor; P21728; HEK293 TREx D1 cells, calcium flux, dopamine EC80; active compounds read low; activity change, negative = inhibition, % at 10 µM; 360,000 tested, 3.2% active; in the data active = activity change below about -30%
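Calcium flux readout: force-coupled, inducible Hek293 Trex D1 line, cells induced overnight at 30 C with tetracycline, dye-loaded 30–90 min at RT. Antagonism scored against EC80 dopamine challenge given 180 s after compound.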
D3 ag – activates the human D3 dopamine receptor; P35462; D3R DiscoveRx beta-arrestin cells, luminescence, 90 min; max activation, %; 410,000 tested, 0.58% active; AID 652048; in the data active = max activation above about 30%
Target sequence (P35462 whole entry, looked up): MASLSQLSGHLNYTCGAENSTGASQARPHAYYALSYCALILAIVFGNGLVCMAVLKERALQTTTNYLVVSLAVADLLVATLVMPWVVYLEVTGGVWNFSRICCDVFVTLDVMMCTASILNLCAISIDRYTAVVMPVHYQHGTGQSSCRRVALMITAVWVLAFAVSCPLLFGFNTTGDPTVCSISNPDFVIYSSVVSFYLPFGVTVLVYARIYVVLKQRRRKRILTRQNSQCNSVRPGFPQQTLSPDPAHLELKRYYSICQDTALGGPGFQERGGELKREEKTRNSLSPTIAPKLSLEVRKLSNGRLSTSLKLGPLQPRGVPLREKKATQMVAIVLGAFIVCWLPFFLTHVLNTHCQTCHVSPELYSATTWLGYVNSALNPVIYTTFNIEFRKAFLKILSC
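Agonist-mode cell screen: cells plated at 1500/well and incubated overnight at 37 °C, then exposed to library compounds for 90 min at 37 °C. Detection reagent was added for 30–60 min at room temperature, and luminescence was read.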
D1 PAM – enhances dopamine response at the human D1 receptor; P21728; HEK293 TREx D1 cells, calcium flux, dopamine EC20 potentiation; potentiation, % at 10 µM; 360,000 tested, 0.036% active; AID 504651; in the data active = potentiation above about 30%
D3 antag – D3 dopamine receptor (human) antagonism; P35462; D3R cells, DiscoveRx beta-arrestin luminescence, antagonist mode; active compounds read low; max response, negative = inhibition, %; 360,000 tested, 2.5% active; AID 652054; in the data active = max response below about -50%; inconclusive = no clear call, values can overlap the other calls
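Cells expressing the human receptor were seeded at 1500 cells/well, incubated overnight at 37 degrees C in 5% CO2, then exposed to library compounds with dopamine controls for 90 minutes at 37 degrees C before luminescent detection.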
D1 agonist – agonists of human D1 dopamine receptor; P21728; HEK293 T-REx D1 cells, calcium flux, agonist mode; activation, % at 2 µM; 360,000 tested, 1% active; AID 504660; in the data active = activation above about 30%
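Tetracycline-induced HEK293 TREx D1 cells, force-coupled to calcium signalling, were dye-loaded with a no-wash calcium kit. Compound was pin-added after a 10 s baseline. Fluorescence was read kinetically at 1 cycle/s for 180 s, with calcium rises flagged as agonism.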
Numbers stand for hits; – = inactive; ? = inconclusive; · = no result shown. Only some compounds are listed: those with a hit (about 6.1% of all), similar ones and a draw of the others.

SMILES | D1 antagonist | D3 ag | D1 PAM | D3 antag | D1 agonist
OC[C@]1(O)OC[C@@H](O)[C@H](O)[C@@H]1O | · | – | · | · | ·
CCOc1ccccc1N(C)C(=O)c1c2c(nc3ccccc13)C(=O)N(C1CCCCC1)C2 | – | – | – | · | –
Cc1ccc2c(c1)c1c3n2CCN(C(=O)c2ccc(C(F)(F)F)cc2)C3CCC1 (configuration not stated) | – | – | – | · | –
CC(C)CCNC(=O)CSCc1cnn(-c2ccccc2)c1-n1cccc1 | – | – | – | · | –
CN(C)c1ccc(/C=C2\Oc3ccc(C#Cc4cccc(N)c4)cc3C2=O)cc1 | · | 56 | · | – | ·
CN1CCc2c(sc3c2C(=O)NC(c2cccs2)N3)C1 (configuration not stated) | -48 | – | – | – | –
Cc1ccc(NNC(=O)c2ccno2)c(C)c1 | – | 35 | – | – | –
CCCCNC(=O)O[C@@H]1C[C@@H]2CCN3C(=O)CCC[C@H]([C@H]1CC)[C@H]23 | – | – | – | – | –
Cc1cc(=O)[nH]c(SCc2cccc3ccccc23)n1 | – | – | – | – | –
O=C1C=CC(O)(c2cc(=O)c3c(O)cc(O)cc3o2)C=C1 | – | – | – | -80 | –
COc1cccc(-c2c(C(=O)N/N=C(\C)c3ccco3)nnn2-c2nonc2N)c1 | – | – | – | – | 47
CCOc1cc(C2NC(=O)c3c(sc4c3CCN(C)C4)N2)ccc1OC(=O)c1ccccc1Cl (configuration not stated) | – | – | – | · | 35
Cc1nn(-c2ccccc2)c(C)c1/C=N/NC(=O)c1cc(-c2ccc(Br)s2)[nH]n1 | – | – | – | – | –
NC(=O)CN1C(=O)NC2(CCOc3ccccc32)C1=O (configuration not stated) | -75 | – | – | – | –
O=C(Nc1ccc(F)cc1F)c1cc2ccc3cccnc3c2[nH]1 | – | – | – | · | –
O=C(CCc1nnc(-c2ccc(-c3ccccc3)cc2)o1)N1CCCCC1 | – | 32 | – | – | –
C=CCOc1ccc(CN(C)C(=O)CNC(=O)c2ccc(-c3ccccc3)cc2)cc1 | – | – | – | – | 35
O=C(Cn1c(-c2cccs2)cc2ccccc21)NCCCN1CCN(c2ccccc2F)CC1 | -62 | – | – | · | –
CCSc1nnc(-c2ccc(S(=O)(=O)NCc3cccs3)cc2)o1 | – | – | – | -66 | –
O=C(/C=C/c1ccc(Cl)cc1Cl)NC(=S)Nc1ccccn1 | -44 | – | – | – | –
Clc1cccc(-c2nnc(CN3CCN(c4ccccn4)CC3)o2)c1 | – | 95.3 | – | · | –
COc1ccccc1NC(=O)COC(=O)CCn1c(C)csc1=O | -32.7 | – | – | – | –
O=C(Nc1n[nH]c(C(F)(F)F)n1)C1CC1 | -33.7 | – | – | – | –
CC(C)CNC(=O)C1=CC(c2ccc3c(c2)OCO3)=NS(=O)(=O)N1C | – | – | – | · | –
Cc1ccc(C(=O)NCc2ccc3c(c2)CCN3C(=O)c2ccc(C)cc2)cc1 | – | – | – | · | –
SMILES | D1 antagonist | D3 ag | D1 PAM | D3 antag | D1 agonist
COc1ccc(Nc2nc(N)c3ccccc3n2)c(OC)c1 | -37 | – | – | – | –
CCC1CCCCN1CCNC(=O)C1CCN(S(=O)(=O)c2cccc3nsnc23)CC1 (configuration not stated) | – | – | 35 | – | –
COc1ccc(CC(=O)Nc2cc(-c3nc4cccnc4s3)ccc2C)cc1 | – | – | – | · | –
CCc1nnc(NS(=O)(=O)c2ccc(NC(=S)NC(=O)/C=C/c3ccc(C(C)C)cc3)cc2)s1 | – | – | – | -129 | –
CCO[C@H]1OC(C(=O)N2CCOCC2)=C[C@@H](C2CC2)[C@@H]1CCCO | – | – | – | -55 | –
O=C(Nc1ccc(S(=O)(=O)Nc2ncccn2)cc1)c1cc(=O)c2ccccc2o1 | – | – | – | · | –
O=C(NCCCN1CCOCC1)c1ccc(CSc2ccc(Cl)cc2)cc1 | -35 | – | – | – | –
CCN(CC)c1ccc(/C=C(/C#N)C(=O)NCc2ccccc2)o1 | – | – | – | – | 152
CCOc1ccc(C2C(C#N)=C(N)SC(N)=C2C#N)cc1OCC | – | – | – | ? | –
Nc1c(-c2nc(-c3cccs3)no2)nnn1-c1cccc(Cl)c1 | – | – | – | · | –
O=C(COC(=O)c1ccco1)Nc1nc2ccc([N+](=O)[O-])cc2s1 | -52 | – | – | – | –
O=C(CCc1ccccc1)N1CCN(S(=O)(=O)c2cccs2)CC1 | -39.7 | – | – | ? | –
Cc1ccc(C)c(NC(=O)COC(=O)CCNC(=O)c2ccco2)c1 | -50 | – | · | – | –
COc1ccc(N(CC(O)CN2CCCCC2)S(=O)(=O)c2ccc(C)cc2)cc1 (configuration not stated) | – | – | – | -80 | –
C=CCc1ccc(OCCCN2CCCC(C)C2)c(OC)c1 (configuration not stated) | – | – | – | -79 | –
Cn1ccc2cc(S(=O)(=O)N3CCCN(C(=O)Nc4ccccc4Br)CC3)ccc21 | – | – | – | · | –
O=C(CCCn1c(=O)c2cccn2c2ccccc21)NCCc1ccc(Cl)cc1 | – | – | – | · | –
CC(C)/C=C/CN1CCCC(N2CCN(c3cccc(Cl)c3)CC2)C1 (configuration not stated) | -37 | – | – | – | –
N#C/C(=C\c1ccc(N2CCCCC2)o1)C(=O)Nc1cccc(Br)c1 | – | – | – | – | 428
O=C(Nc1nc2n(n1)C(c1ccc(F)cc1)C=C(c1ccc(Cl)cc1)N2)c1ccc([N+](=O)[O-])cc1 (configuration not stated) | – | – | – | · | –
Cc1nn(-c2ccccc2)c2nc(N)c(C#N)c(-c3ccc(O)c(O)c3)c12 | – | – | – | – | –
COc1cc(-c2noc(CCC(=O)Nc3cc(C)ccc3C)n2)cc(OC)c1OC | – | – | – | · | –
CCOC(=O)c1cnc2c(ccc3ccccc32)c1Cl | -53 | – | – | – | –
CC(CNC(=O)Cc1ccc(NC(=O)N2CCSc3ncccc32)cc1)c1ccccc1 (configuration not stated) | – | – | – | · | –
Brc1ccc(Nc2c3c(nc4nncn24)CCC3)cc1 | – | – | – | · | –
Cc1cccc2cc(CN(CCCN(C)C)C(=S)NCCc3ccccc3)c(=O)[nH]c12 | – | – | – | – | 31
COc1ccc(Cc2nnc(NCCO)[nH]c2=O)cc1OC | – | – | – | – | –

Bioassay records (PubChem)
